Consider four compounds from the supplement of paper PMC6522484.

Assay [1] has as its system DLD1. Briefly: cell viability (CellTiter-Glo) relative to plate median (fraction of plate median); higher = more viable cells. To be noted: 5 µM; treatment time 24 h; reporter: 7TFP. The essentials:
(§1)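 Signals from firefly luciferase or CellTiterGlo readouts were normalised well by well to the plate median using webcellHTS2, additively and with no log transformation. They came from colorectal cancer cell lines stably holding lentiviral TCF/Wnt firefly luciferase reporters (7TFP or TCF4/Wnt), treated with library compounds at a final 5 µM for 24 h. The mean of two independent replicates is given.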
On the technique in general: ATP-based viability assays read luminescence as a measure of living cells.

In assay [2] the test system is HCT116. The assay is described as above. To be noted: 5 µM; treatment time 24 h; reporter: TCF4/Wnt. The essentials: as §1
The test system of assay [3] is SW480. Described as above. To be noted: 5 µM; treatment time 24 h; reporter: 7TFP. The essentials: as §1
Assay [4] concerns DLD1. Briefly: TCF/Wnt firefly luciferase reporter signal relative to plate median (fraction of plate median); higher = higher Wnt reporter signal. Particulars: 5 µM; treatment time 24 h; reporter: 7TFP. In outline:
as §1
(Reporter assays use an easily measured gene product as a stand-in for the process of interest.)

In assay [5] the test system is SW480. The assay is described as above. Particulars: 5 µM; treatment time 24 h; reporter: 7TFP. In outline: as §1

± gives the standard deviation of the averaged measurements.

In the case of `COc1c2occc2cc2ccc(=O)oc12`, the cell viability was 1.04 ± 0.05 in assay [1], 1.02 ± 0.089 in assay [2] and 1.05 ± 0.014 in assay [3]. The results for the “TCF/Wnt firefly luciferase reporter signal” value in assay [4] and in assay [5] were 1.09 ± 0.21 and 1.1 ± 0.057, respectively.

For the compound `CCN(CC)Cc1cc(Nc2ccnc3cc(Cl)ccc23)ccc1O`, the cell viability in assay [1] was found to be 0.908 ± 0.064; in assay [2], 0.967 ± 0.016; in assay [3] it was 0.946 ± 0.051. Moreover, the “TCF/Wnt firefly luciferase reporter signal” value in assay [4] was determined as 0.952 ± 0.17; in assay [5], 0.921 ± 0.25.

Take `C/C=C(\CO)C(=O)O[C@H]1[C@H](O)[C@@H](C(=O)OC)O[C@@H]2C[C@H]3O[C@@H](n4cnc5c(N)ncnc54)[C@H](OC)[C@H]3O[C@]21O` [Herbicidin A]: the cell viability in assay [1] is 1.06 ± 0.014; in assay [2] it was 0.843 ± 0.045; in assay [3], 0.982 ± 0.054. The results for the “TCF/Wnt firefly luciferase reporter signal” value in assay [4] and in assay [5] were 0.933 ± 0.095 and 0.898 ± 0.064, respectively.

For `COc1cc2c(cc1OC)C1(O)C(=O)c3ccc(O)c(C(=O)O)c3OC1CO2` (stereo not given), the cell viability in assay [1] came to 1.05 ± 0.035; in assay [2] it was 1.04 ± 0.059; in assay [3], 1.08 ± 0.014. Also, the “TCF/Wnt firefly luciferase reporter signal” value worked out at 0.9145 ± 0.005 in assay [4] and 0.984 ± 0.14 in assay [5].
